High-throughput results: PubChem, National Center for Advancing Translational Sciences (NCATS)
An excerpt weighted towards active compounds, which were near 3.1% of everything screened.
PMP22 txn prim – modulates PMP22 transcription in S16 Schwann cells; Potency, µM (top dose mostly 57.5 µM), inactives show top-dose activity change, negative = inhibition, most hits filed as inhibitors; S16 Pmp22-F2sN Schwann cells, FLuc/NLuc coincidence luminescence, 24 h; 43,000 compounds, 2% hits; active = clear falling dose curves in both reporters; inconclusive = both reporters move, but less clearly or upward; inactive = either reporter flat; the % is the NLuc reporter signal
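S16(c9) Schwann cells with FLuc/NLuc coincidence reporter in the Pmp22 3' UTR; compounds pin-transferred, 24 h at 37C. Dual-luciferase read: FLuc first, then NLuc after Stop&Glo, each 10 min at room temperature.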
p53null 39C tox – selectivity test: cytotoxicity in p53 null cells, nonpermissive temperature | Potency, µM (titrated, usually from 46.1 µM), without a hit: at the highest dose activity, negative = cell killing, actives largely listed as cytotoxic | AID 904 | H1299 p53-null (neo) cells, 39C, ATPlite viability, 24 h | 55,000 compounds, 0.97% hits;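 also: 0% = DMSO only and -100% = full killing by 100 µM tamoxifen; nearly all actives have a fitted effect of over 50% in size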
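Cells seeded at 600/well, 37C overnight. Compound added (up to 46 uM), plates shifted to 39C for 24 hr. ATPlite added, luminescence read after 20 min at room temperature.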
S16 F2sN tox – toxic to S16 Pmp22-F2sN Schwann cells; 43,000 compounds, 0.48% hits; Potency, µM (highest dose often 57.5 µM), inactives show at the top dose activity change, negative = cytotoxicity, usual class: cytotoxic; S16 Pmp22-F2sN Schwann cells (luciferase reporters placed in the Pmp22 gene) viability, CellTiter-Glo, 24 h; also: nearly all actives have a fitted effect of over 65% in size
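Luminescence from CellTiter-Glo, read by CCD camera after a 15 min room-temperature incubation, served as the viability signal. Reporter Schwann cells (S16 Pmp22-F2sN) had been treated with pin-transferred compounds for 24 h at 37C.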
SKOV3 invasion – inhibitors of ovarian cancer cell adhesion and invasion in omental model; SKOV3ip1-GFP adhesion/invasion on 3D omental model, fluorescence; Potency, µM (top dose mostly 45.8 µM), without a hit: at the highest dose activity change, negative = inhibition, actives largely listed as inhibitors; 46,000 compounds, 0.1% hits; AID 1963576;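 also: plate controls were DMSO wells for no effect and tomatine positive control wells for full effect; nearly all actives have a fitted effect of over 65% in size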
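qHTS, 4-pt dose (0.36-46 umol/L); SKOV3ip1-GFP, 1,200 cells/well, no FBS; primary omental fibroblast/mesothelial co-culture 48 h pre-grown; 2 h RT + 16 h 37 C; PBS wash, 4% PFA; GFP count 488/509 nm.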
mTORC1 inh – inhibitors of mTORC1 signaling in Tsc2-/- p53-/- MEF cells | Tsc2-/- p53-/- MEF, phospho-rpS6 immunofluorescence/PI, 24 h | Potency, µM (titrated, usually from 38.3 µM), for inactives: top-dose activity change, negative = inhibition, most hits filed as inhibitors | 44,000 compounds, 0.78% hits | AID 493208;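 also: plate controls were DMSO for no effect and rapamycin for full effect; nearly all actives have a fitted effect of over 50% in size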
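Read-out: phospho-S6 Alexa-488 intensity over PI intensity per well, scored as % active cells using thresholds from rapamycin (7.5 nM) and DMSO controls. Tsc2-/-, p53-/- MEFs exposed to compound for 24 h; PI cell count recorded as viability.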
p53null 32C tox – p53 null cell cytotoxicity, permissive temperature; H1299-neo p53 null cells, ATP luminescence, 24 h, 32C; Potency, µM (top dose mostly 46.1 µM), for inactives: top-dose activity change, negative = cytotoxicity, actives largely listed as cytotoxic; 55,000 compounds, 0.62% hits; AID 903;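 also: 0% = DMSO only and -100% = full killing by 100 µM tamoxifen; nearly all actives have a fitted effect of over 55% in size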
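ATP-content luminescence in p53-null H1299-neo cells after 24 h compound exposure (up to 46 uM) at 32C permissive temperature; 0% and 100% killing set by DMSO and 100 uM tamoxifen; Hill-equation AC50.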
Numbers without * were called inactive. Unless noted, calls follow the shape of the dose curve; as a rule, active = well fitted curve in the direction sought with a large enough effect; inconclusive = small, poorly fitted or top-dose-only effect, or another doubt; inactive = no such curve, though single readings can be large; an effect the other way counts as inactive or inconclusive. Unless noted, % is scaled to controls: 0 for no effect and ±100 for the full control effect; potency is read from the fitted curve at half-maximal effect.

`CC(C)c1ccc(OC(=O)c2cc(-c3ccc4c(c3)OCCO4)on2)cc1` gave PMP22 txn prim -9%, p53null 39C tox 32µM*, S16 F2sN tox 2%, SKOV3 invasion 1%, mTORC1 inh -4% and p53null 32C tox 13µM*.
For C#CCN(C)CC1=Cc2ccccc2Oc2ccccc21 the results were SKOV3 invasion -15%.
For CSc1ccc(/C=C/c2nc3ccccc3n2S(=O)(=O)c2ccc(Br)cc2)cc1 the results were PMP22 txn prim inconclusive, p53null 39C tox 2.5µM*, S16 F2sN tox inconclusive, SKOV3 invasion inactive, mTORC1 inh -18% and p53null 32C tox 3.2µM*.
Screening O=C(Nc1nc2cccc(-c3ccc(CN4CCS(=O)(=O)CC4)cc3)n2n1)C1CC1 returned SKOV3 invasion 15%.
Cc1ccc(C)c(N2CCN(CCCNC(=O)c3cnn(-c4ccccc4Cl)c3C3CCN(C(=O)OC(C)(C)C)CC3)CC2)c1 was read as PMP22 txn prim inconclusive, p53null 39C tox 13µM*, S16 F2sN tox inconclusive, SKOV3 invasion inconclusive, mTORC1 inh inconclusive and p53null 32C tox 30%.
For COc1ccc(-c2noc(CSc3nnc(C)n3-c3ccc(C)cc3)n2)cc1 the results were PMP22 txn prim inconclusive, p53null 39C tox -7%, S16 F2sN tox inconclusive, SKOV3 invasion 1%, mTORC1 inh -15% and p53null 32C tox -9%.
Cc1cccc(OC(=O)c2cc(-c3ccc4c(c3)OCCO4)on2)c1 was read as PMP22 txn prim -13%, p53null 39C tox 25µM*, S16 F2sN tox -6%, SKOV3 invasion inactive, mTORC1 inh -2% and p53null 32C tox inconclusive.
CN(Cc1ccccc1)C(=O)c1cc2c(s1)-c1ccc(Cl)cc1SC2 was read as PMP22 txn prim -1%, p53null 39C tox 2µM*, S16 F2sN tox inconclusive, SKOV3 invasion 0%, mTORC1 inh -2% and p53null 32C tox -7%.
CCCS(=O)(=O)Nc1ccc(F)c(C(=O)c2c[nH]c3ncc(-c4ccc(Cl)cc4)cc23)c1F was read as SKOV3 invasion -9%.
`Cc1csc2nc(COC(=O)c3cccc(NC(=O)COc4ccccc4Cl)c3)cc(=O)n12` gave PMP22 txn prim -5%, p53null 39C tox 6.3µM*, S16 F2sN tox 23%, SKOV3 invasion inactive, mTORC1 inh 0% and p53null 32C tox inconclusive.
C[C@@H](CN1CC(=O)NC(=O)C1)N1CC(=O)NC(=O)C1 was read as SKOV3 invasion -10%.
O=C(Nc1c(Cl)cccc1Cl)c1cc(-c2cccc(O)c2)on1 was read as p53null 39C tox 13µM*, SKOV3 invasion inactive, mTORC1 inh -2% and p53null 32C tox 62%.
For CN(C)CCN1C(=O)c2cccc3cc(N)cc(c23)C1=O the results were SKOV3 invasion 11%.
`CC1CCN(c2nc(-c3ccc(C(C)(C)C)cc3)nc3ccccc23)CC1` gave PMP22 txn prim inconclusive, p53null 39C tox 13µM*, S16 F2sN tox -2%, SKOV3 invasion -5%, mTORC1 inh 4% and p53null 32C tox 13µM*.
For Cc1ncc(-c2ccnc(Nc3ccc(S(C)(=O)=O)cc3)n2)n1C(C)C the results were SKOV3 invasion 7%.
CC[C@H](CC[C@@H](C)[C@H]1CC[C@H]2[C@@H]3CC=C4C[C@@H](O)CC[C@]4(C)[C@@H]3CC[C@]12C)C(C)C was read as SKOV3 invasion -10%.
For CCCN(CCC)CCCNC(=O)C1CCN(c2nc3ccc(CC)cc3s2)CC1 the results were PMP22 txn prim inconclusive, p53null 39C tox inconclusive, S16 F2sN tox 28µM*, SKOV3 invasion inconclusive, mTORC1 inh 16µM* and p53null 32C tox inconclusive.
COc1ccc2c(c1)CC[C@H]1[C@@H]2CC[C@]2(C)[C@@H](NCCCCCCN3C(=O)C=CC3=O)CC[C@H]12 was read as SKOV3 invasion 0%.
`Cc1cccc(N2CCN(C(=O)c3ccc4c(c3)c(C)c(C)n4C)CC2)c1C` gave PMP22 txn prim -18%, p53null 39C tox -14%, S16 F2sN tox 0%, SKOV3 invasion 28%, mTORC1 inh -4% and p53null 32C tox -2%.
Screening C=C(C)[C@@H]1CC[C@]2(C)CC[C@]3(C)[C@H](CC[C@@H]4[C@@]5(C)CC[C@H](O)C(C)(C)[C@H]5CC[C@]43C)[C@@H]12 returned SKOV3 invasion -3%.
`Cc1ccc(-n2ncc3c(NC(C)c4ccccc4)ncnc32)cc1` (stereo unspecified) gave PMP22 txn prim 5%, p53null 39C tox 4%, S16 F2sN tox 5%, SKOV3 invasion 1%, mTORC1 inh 2% and p53null 32C tox inconclusive.
Screening Cc1ccc(C)c(N2CCN(CCCNC(=O)c3cnn(-c4ccc(F)cc4)c3C3CCN(C(=O)OC(C)(C)C)CC3)CC2)c1 returned PMP22 txn prim inconclusive, p53null 39C tox 25µM*, S16 F2sN tox inconclusive, SKOV3 invasion -15%, mTORC1 inh inconclusive and p53null 32C tox 22%.
For Cc1ccc(N(CC(O)Cn2c3ccccc3c3ccccc32)S(=O)(=O)c2ccc(F)cc2)cc1 (stereo unspecified) the results were PMP22 txn prim inconclusive, p53null 39C tox 11µM*, S16 F2sN tox inconclusive, SKOV3 invasion inconclusive, mTORC1 inh inconclusive and p53null 32C tox 61%.
`CC(=O)N1CCCc2cc(S(=O)(=O)N(CCN(C)C)Cc3ccccc3)ccc21` gave PMP22 txn prim -28%, p53null 39C tox 10µM*, S16 F2sN tox 7%, SKOV3 invasion -2%, mTORC1 inh -8% and p53null 32C tox -10%.
For CCCCN(C)CCCNC(=O)Cn1ncc2c3ccccc3n(Cc3cc(C)ccc3C)c2c1=O the results were PMP22 txn prim inconclusive, p53null 39C tox 10µM*, S16 F2sN tox inconclusive, SKOV3 invasion inconclusive, mTORC1 inh -5% and p53null 32C tox -3%.
For Oc1cccc(C(Nc2ccccn2)c2ccc3cccnc3c2O)c1Cl (stereo unspecified) the results were p53null 39C tox 4µM*, SKOV3 invasion -4%, mTORC1 inh inconclusive and p53null 32C tox inconclusive.
Screening Cn1c(=O)c(Oc2ccc(F)cc2F)cc2cnc(NC3CCOCC3)nc21 returned SKOV3 invasion -20%.
